Assay outcomes as filed in PubChem.
FMDV inh = High Throughput Screening for Foot and Mouth Disease Virus Antivirals; FMDV antiviral cell-based qHTS; Potency, µM (series often up to 57.9 µM), inactives show top-dose activity change, negative = inhibition, usual class: inhibitors; 1.2% of 410,000 active; AID 1159524, 2015; calls by dose curve; tested in HEK293T cells; also: read-out not given here; potency is read from the fitted curve at half-maximal effect; nearly all actives have a fitted effect of over 45% in size
HCMV inh = qHTS Assay for inhibitors of the human cytomegalovirus (HCMV); activity change, negative = inhibition, % at 57.5 µM; 4.5% of 410,000 active; AID 1259415, 2018; HFF cells, HCMV-luciferase reporter, 72 h; stronger effect = lower value; in the data active = activity change below about -60%; inconclusive = no clear call, values can overlap the other calls; inactive = above about -39%
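Steps: HFFs plated, 16 h 37C; compounds added; HCMV-luciferase added to MOI 1 PFU/cell; 72 h 37C; OneGlo reagent, 5 min room temperature; luminescence read, normalized to controls.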
Marburg entry inh = qHTS for inhibitors of binding or entry into cells for Marburg Virus. Marburg virus pseudotyped entry inhibition, cell reporter. Potency, µM (titrated, usually from 37.8 µM), for inactives: at the top dose activity change, negative = inhibition, most hits filed as inhibitors. 1.8% of 300,000 active. AID 540276, 2011; calls by dose curve; tested in HEK293 cells; also: potency is read from the fitted curve at half-maximal effect
HCV inhibitor = qHTS Assay for Inhibitors of Hepatitis C Virus (HCV); AID 651820, 2012; Huh7.5.1 HCVcc-Cre infection, luciferase reporter, 44 h; Potency, µM (doses to about 41.8 µM), for inactives: at the highest dose activity change, negative = inhibition, actives largely listed as inhibitors; 3.4% of 340,000 active; active = well fitted inhibition curve with a large enough effect; inconclusive = small, poorly fitted or top-dose-only effect, or another doubt; inactive = no such curve, though single readings can be large or run the other way; also: potency is read from the fitted curve at half-maximal effect
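Infectious HCV cell culture screen: compound-treated cells (1,000/well, pre-plated 4 h) are infected with HCVcc-Cre at roughly 0.5 moi and grown 44 h. Infection is quantified by luciferase signal after 15 min substrate incubation at room temperature.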
Lassa entry inh = qHTS for Inhibitors of binding or entry into cells for Lassa Virus; 1.2% of 300,000 active; Lassa virus pseudotype entry inhibition, cell reporter; Potency, µM (titrated, usually from 37.9 µM), for the others: top-dose activity change, negative = inhibition, most hits filed as inhibitors; calls by dose curve; tested in HEK293 cells; also: potency is read from the fitted curve at half-maximal effect; nearly all actives have a fitted effect of over 50% in size
An asterisk follows results filed as active; ! = not confirmed by another sample; [ ] = dose if it differs, or a comment. Rows were chosen to be rich in hits. Some 7.9% of all compounds tested hit in one or more screens of this group. % is scaled to controls: 0 for no effect and ±100 for the full control effect.

C[n+]1ccc(/C=C/c2ccc(Br)cc2)cc1 was read as FMDV inh -14.7%, HCMV inh -63.3*, Marburg entry inh inconclusive, HCV inhibitor inconclusive and Lassa entry inh -24.0%.
For CN1/C(=C\C=N\NC(=O)c2ccc(O)cc2)C(C)(C)c2ccccc21 the results were FMDV inh 28.2µM*, HCMV inh -90.3*, Marburg entry inh inconclusive, HCV inhibitor inconclusive and Lassa entry inh inconclusive.
`CC(=O)Nc1cc(C(=O)N2CC3(C)CC2CC(C)(C)C3)cc2ncn(CCc3ccccn3)c12` (configuration not stated) gave FMDV inh 21.3%.
For NC(=O)Cc1nc(-c2ccc(F)cc2)cs1 the results were FMDV inh 3.4%, HCMV inh -0.1 and HCV inhibitor 12.5%.
`Cc1cc(C(=O)N/N=C/c2ccc([N+](=O)[O-])cc2)c2ccccc2n1` gave FMDV inh 4.0%, HCMV inh -0.5 and HCV inhibitor -3.1%.
Screening C[C@@H]1N[S+](=O)([O-])c2cc(Cl)ccc2O[C@H]1c1ccccc1 returned Lassa entry inh 2.3%[46.1 µM].
Screening COc1ccc(-c2cc(NCCc3ccncc3)n3ncnc3n2)cc1 returned FMDV inh 0.6%, HCMV inh 53.7, Marburg entry inh inconclusive, HCV inhibitor 0.5% and Lassa entry inh 10.9%.
O=C([C@@H]1C[C@@H](Sc2nc3ccccc3[nH]2)CN1Cc1c(F)cccc1F)N1CCOCC1 was read as FMDV inh -14.1%.
`COc1cc(NC(=O)c2cc(C)nc3c2c(C)nn3-c2ccccc2Cl)cc(OC)c1` gave FMDV inh inconclusive, HCMV inh -65.8*, Marburg entry inh inconclusive and Lassa entry inh -9.6%[46.1 µM].
Screening Cc1cnc(CNC(=O)C2(C)CCCN2CC(C)C)cn1 (configuration not stated) returned FMDV inh -20.9% and HCMV inh 0.3.
`CCc1cccc(Nc2c([N+](=O)[O-])cc(C(=O)N3CC(=O)Nc4ccccc43)cc2[N+](=O)[O-])c1` gave FMDV inh inconclusive, HCMV inh 0.5, Marburg entry inh -37.8%, HCV inhibitor 14.1µM* and Lassa entry inh inconclusive.
For CC(C)(C)C1CCc2c(sc(NC(=O)Cn3nnc(-c4cccc(C(F)(F)F)c4)n3)c2C#N)C1 (configuration not stated) the results were FMDV inh 0.0%, HCMV inh 11.8, Marburg entry inh inconclusive and Lassa entry inh 21.0%[46.1 µM].
For O=C(N/N=C/c1ccc([N+](=O)[O-])s1)c1ccccc1Br the results were HCMV inh -77.4*, Marburg entry inh inconclusive, HCV inhibitor 11.2µM* and Lassa entry inh inconclusive.
`Cc1nsc(Nc2ccc([N+](=O)[O-])cc2)c1C#N` gave FMDV inh -9.0%, HCMV inh -64.1*, Marburg entry inh inconclusive, HCV inhibitor -14.6% and Lassa entry inh inconclusive.
Screening COCCCNCCCCOc1ccc(OCc2ccccc2)cc1 returned FMDV inh 54.5%, HCMV inh inconclusive and HCV inhibitor 11.2µM*.
For O=C(Cc1ccsc1)NNC(=O)c1ccccc1O the results were FMDV inh 8.5%, HCMV inh -61.4*, Marburg entry inh -1.4%[46.1 µM], HCV inhibitor inconclusive and Lassa entry inh inconclusive.
Screening O=C(Nc1ccc(Cl)cc1)Nc1nnc(CSCc2ccccc2Cl)s1 returned FMDV inh inconclusive, HCMV inh -91.2* and HCV inhibitor inconclusive.
For Cc1cc(C)n(CC(=O)NNC(=O)COc2ccc(Br)cc2F)n1 the results were FMDV inh -11.2%, HCMV inh -3.3, Marburg entry inh -2.2%, HCV inhibitor -11.0% and Lassa entry inh 6.7%.
COc1cccc(-c2nc(NCc3ccccc3)c3ccccc3n2)c1O was read as FMDV inh 10.3%, HCMV inh -3.4 and HCV inhibitor inconclusive.
Screening Cc1cccc(-c2cc3c(N=O)c4ccccc4c-3n[nH]2)c1 returned FMDV inh -47.1%, HCMV inh 83.5, Marburg entry inh inconclusive, HCV inhibitor 11.2µM* and Lassa entry inh inconclusive.
`CCCC(=O)N1CCN(c2ccc(NC(=O)c3ccc(Br)o3)cc2)CC1` gave FMDV inh 0.0%, HCMV inh -10.3, Marburg entry inh -3.5%, HCV inhibitor -4.9% and Lassa entry inh 0.6%.
`C#C[C@]1(O)CC[C@H]2[C@@H]3CCC4=Cc5oncc5CC4(C)[C@H]3CCC21C` (some centres not stated) gave Marburg entry inh 20.6µM* and Lassa entry inh inconclusive.
`Nc1nc2c(ncn2[C@@H]2O[C@H](COP(=O)(O)OP(=O)(O)O)[C@@H](O)[C@H]2O)c(=O)[nH]1` gave FMDV inh 26.2%.
Screening O=[N+]([O-])c1cccc(C2(O)COc3ccccc3O2)c1 (configuration not stated) returned FMDV inh 5.9%, HCMV inh 14.8, Marburg entry inh 10.5%, HCV inhibitor -23.4% and Lassa entry inh inconclusive.
Screening CN(C)S(=O)(=O)c1cccc(NC(=O)c2ccccc2OCc2ccc(F)cc2)c1 returned FMDV inh -16.3%, HCMV inh -33.6, Marburg entry inh -11.9%[46.1 µM], HCV inhibitor 6.31µM* and Lassa entry inh inconclusive.
COc1ccc(NC(=O)CN(c2c(C)cccc2C)S(C)(=O)=O)cc1 was read as FMDV inh 3.4%, HCMV inh 82.4 and HCV inhibitor 4.9%.
For Cc1cc(O)c(-c2cc(C(=O)Nc3sc4c(c3C(=O)NCc3ccco3)CCC4)[nH]n2)cc1C the results were FMDV inh -4.5%, HCMV inh -24.2 and HCV inhibitor inconclusive.
For CC1CCN(CCNC(=O)c2ccc3c(=O)n(Cc4ccc(Cl)cc4)c(=S)[nH]c3c2)CC1 the results were FMDV inh inconclusive and HCV inhibitor 6.31µM*.
Screening COCC(=O)Nc1cc(C(=O)NCCc2ccccc2)ccc1Cl returned FMDV inh -15.3%, HCMV inh -15.1, Marburg entry inh inconclusive, HCV inhibitor 17.9% and Lassa entry inh 10µM*.
